# ChEMBL document CHEMBL3988442, “University of Dundee, Small-Polar-MMV Screening Library” (2021)
# For some assays here: Entries with a potency or affinity are not part of this list.
# Columns and labels:
# Set-up in all cases: scale not given: direction of the effect not stated beside the values
# [1] = target: Protein translocase subunit SecA (Escherichia coli (strain K12)) (UniProt P10408); assay: Assay to Identify E. coli SecA ATPase Inhibitors; format: functional; conditions: 30 µM
# [2] = target: T1, Ubiquitin-activating enzyme e1, putative (Leishmania donovani (strain BPK282A1)) (UniProt E9BSI1); assay: Leishmania donovani Ubiquitin Activating Enzyme (LdE1); format: functional; conditions: 30 µM
# T1 sequence (whole entry): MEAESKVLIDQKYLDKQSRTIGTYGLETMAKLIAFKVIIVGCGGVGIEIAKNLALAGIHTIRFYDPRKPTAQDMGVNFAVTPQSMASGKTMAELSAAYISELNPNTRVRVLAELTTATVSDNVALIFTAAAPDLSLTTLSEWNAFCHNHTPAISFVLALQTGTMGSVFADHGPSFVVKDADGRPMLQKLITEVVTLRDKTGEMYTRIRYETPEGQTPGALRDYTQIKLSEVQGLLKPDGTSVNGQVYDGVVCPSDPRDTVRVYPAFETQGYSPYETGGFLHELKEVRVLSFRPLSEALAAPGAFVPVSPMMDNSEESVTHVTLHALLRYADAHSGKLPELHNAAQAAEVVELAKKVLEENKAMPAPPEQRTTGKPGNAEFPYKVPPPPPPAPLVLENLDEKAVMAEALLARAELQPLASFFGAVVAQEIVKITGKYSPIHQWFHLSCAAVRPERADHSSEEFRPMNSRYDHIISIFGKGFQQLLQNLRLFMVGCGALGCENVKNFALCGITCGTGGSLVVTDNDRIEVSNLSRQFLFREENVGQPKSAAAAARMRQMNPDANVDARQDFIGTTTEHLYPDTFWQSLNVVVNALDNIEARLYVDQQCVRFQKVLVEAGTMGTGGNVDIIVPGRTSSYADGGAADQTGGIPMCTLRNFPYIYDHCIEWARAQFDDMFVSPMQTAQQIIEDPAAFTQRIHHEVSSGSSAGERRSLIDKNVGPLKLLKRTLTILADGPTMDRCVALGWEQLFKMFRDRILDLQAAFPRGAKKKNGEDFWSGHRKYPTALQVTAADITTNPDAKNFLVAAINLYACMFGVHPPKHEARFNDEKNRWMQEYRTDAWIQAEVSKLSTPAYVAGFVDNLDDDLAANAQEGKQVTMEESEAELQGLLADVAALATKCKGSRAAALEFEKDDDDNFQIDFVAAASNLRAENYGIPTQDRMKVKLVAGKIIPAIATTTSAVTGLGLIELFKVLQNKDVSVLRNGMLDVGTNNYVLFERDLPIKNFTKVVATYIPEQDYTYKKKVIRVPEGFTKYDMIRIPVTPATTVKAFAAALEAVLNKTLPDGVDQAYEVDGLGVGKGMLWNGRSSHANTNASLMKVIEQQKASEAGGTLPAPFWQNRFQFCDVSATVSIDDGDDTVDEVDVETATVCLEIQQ
# [3] = target: AMP-activated protein kinase, AMPK (Homo sapiens) (UniProt P54646+O43741+P54619+Q9UGJ0+Q9Y478+Q13131+Q9UGI9); assay: AMP-dependent Kinase enzyme assay. An in vitro enzyme assay that detects ADP turnover that is directly proportional to AMPK activity. This uses naive AMPK that is activated during the assay with MK-8722; format: functional; conditions: 30 µM
# [4] = target: Sialic acid-binding Ig-like lectin 9 (Homo sapiens) (UniProt Q9Y336); assay: Hs-Siglec9 ALPHAscreen SOP 20170721; conditions: 10 µM
# Trypanosoma cruzi = assay: Trypanosoma cruzi phosphomannomutase and mannose-1-phosphate guanylyltransferase assay; format: functional; conditions: 10 µM
# [5] = target: T2, Arginase-2, mitochondrial (Homo sapiens) (UniProt P78540); assay: in vitro enzyme assay to detect the production of urea directly proportional to the activity of Arginase II; format: functional; conditions: 33.3 µM; note: in the data most compounds retested in dose-response had high values
# T2 sequence (whole entry): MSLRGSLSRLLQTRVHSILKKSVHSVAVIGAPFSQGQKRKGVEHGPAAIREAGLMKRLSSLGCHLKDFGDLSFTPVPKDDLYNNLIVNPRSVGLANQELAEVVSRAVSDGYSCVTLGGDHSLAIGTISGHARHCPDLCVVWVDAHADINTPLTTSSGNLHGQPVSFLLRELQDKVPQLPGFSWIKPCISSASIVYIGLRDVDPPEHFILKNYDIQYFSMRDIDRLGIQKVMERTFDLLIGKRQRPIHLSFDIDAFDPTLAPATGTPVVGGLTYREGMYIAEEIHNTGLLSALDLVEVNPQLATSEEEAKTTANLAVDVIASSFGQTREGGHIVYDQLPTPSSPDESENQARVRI
# [6] = target: T3, Proteasome subunit beta (Trypanosoma cruzi) (UniProt O96673); assay: Trypanosoma cruzi proteasome chymotrypsin-like activity (TcProtChymo) assay.; note: in the data most compounds retested in dose-response had high values; format: functional; conditions: 9.37 µM
# T3 sequence (whole entry): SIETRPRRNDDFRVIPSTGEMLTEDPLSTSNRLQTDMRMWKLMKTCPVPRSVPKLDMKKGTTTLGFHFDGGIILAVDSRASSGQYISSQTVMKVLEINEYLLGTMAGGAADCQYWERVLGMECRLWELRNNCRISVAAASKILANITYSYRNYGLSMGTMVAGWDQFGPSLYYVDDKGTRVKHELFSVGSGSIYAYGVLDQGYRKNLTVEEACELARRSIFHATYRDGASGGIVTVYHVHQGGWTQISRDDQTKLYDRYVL
# Homo sapiens = organism: Homo sapiens; assay: To identify inhibition of the IFN signalling (Jak-Stat) pathway via expression of an eGFP reporter gene under the control of an IFN-stimulated response element (ISRE) containing MxA promoter.; format: functional; conditions: 30 µM
# [7] = target: T4, Tyrosyl-tRNA synthetase, putative (Trypanosoma cruzi (strain CL Brener)) (UniProt Q4DSP6); assay: Trypanosoma cruzi tyrosyl tRNA synthetase (TcYRS) _High Tyrosine SOP; format: functional; conditions: 30 µM; note: in the data most compounds retested in dose-response had high values
# T4 sequence (whole entry): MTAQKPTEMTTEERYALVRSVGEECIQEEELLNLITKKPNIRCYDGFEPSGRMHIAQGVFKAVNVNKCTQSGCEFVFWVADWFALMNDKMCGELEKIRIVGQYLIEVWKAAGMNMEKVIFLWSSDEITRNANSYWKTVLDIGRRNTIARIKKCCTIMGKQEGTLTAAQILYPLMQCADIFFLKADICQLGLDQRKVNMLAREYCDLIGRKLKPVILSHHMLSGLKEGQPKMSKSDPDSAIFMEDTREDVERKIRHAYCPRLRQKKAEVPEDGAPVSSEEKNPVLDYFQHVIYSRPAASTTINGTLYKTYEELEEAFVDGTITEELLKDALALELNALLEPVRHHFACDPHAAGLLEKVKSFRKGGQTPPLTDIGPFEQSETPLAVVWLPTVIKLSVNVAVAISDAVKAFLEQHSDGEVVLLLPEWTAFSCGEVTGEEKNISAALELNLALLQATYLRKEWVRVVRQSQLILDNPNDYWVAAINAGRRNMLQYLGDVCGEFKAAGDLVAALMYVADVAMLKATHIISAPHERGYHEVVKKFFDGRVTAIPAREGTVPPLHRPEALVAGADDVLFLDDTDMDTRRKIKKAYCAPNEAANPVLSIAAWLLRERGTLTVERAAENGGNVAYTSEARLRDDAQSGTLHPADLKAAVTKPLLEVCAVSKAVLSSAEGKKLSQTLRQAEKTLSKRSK
# [8] = target: T4, Tyrosyl-tRNA synthetase, putative (Trypanosoma cruzi (strain CL Brener)); assay: Trypanosoma cruzi tyrosyl tRNA synthetase (TcYRS) SOP; format: functional; conditions: 30 µM
# [9] = target: Chromo domain-containing protein 1 (Saccharomyces cerevisiae (strain ATCC 204508 / S288c) (Baker's yeast)) (UniProt P32657); assay: ScCHD-1 Enzyme Inhibition Assay; format: functional; conditions: 30 µM; note: in the data most compounds retested in dose-response had high values
# Chain of Chromo domain-containing protein 1 (Saccharomyces cerevisiae (strain ATCC 204508 / S288c) (Baker's yeast)) (P32657 whole entry, the tested form may be a part): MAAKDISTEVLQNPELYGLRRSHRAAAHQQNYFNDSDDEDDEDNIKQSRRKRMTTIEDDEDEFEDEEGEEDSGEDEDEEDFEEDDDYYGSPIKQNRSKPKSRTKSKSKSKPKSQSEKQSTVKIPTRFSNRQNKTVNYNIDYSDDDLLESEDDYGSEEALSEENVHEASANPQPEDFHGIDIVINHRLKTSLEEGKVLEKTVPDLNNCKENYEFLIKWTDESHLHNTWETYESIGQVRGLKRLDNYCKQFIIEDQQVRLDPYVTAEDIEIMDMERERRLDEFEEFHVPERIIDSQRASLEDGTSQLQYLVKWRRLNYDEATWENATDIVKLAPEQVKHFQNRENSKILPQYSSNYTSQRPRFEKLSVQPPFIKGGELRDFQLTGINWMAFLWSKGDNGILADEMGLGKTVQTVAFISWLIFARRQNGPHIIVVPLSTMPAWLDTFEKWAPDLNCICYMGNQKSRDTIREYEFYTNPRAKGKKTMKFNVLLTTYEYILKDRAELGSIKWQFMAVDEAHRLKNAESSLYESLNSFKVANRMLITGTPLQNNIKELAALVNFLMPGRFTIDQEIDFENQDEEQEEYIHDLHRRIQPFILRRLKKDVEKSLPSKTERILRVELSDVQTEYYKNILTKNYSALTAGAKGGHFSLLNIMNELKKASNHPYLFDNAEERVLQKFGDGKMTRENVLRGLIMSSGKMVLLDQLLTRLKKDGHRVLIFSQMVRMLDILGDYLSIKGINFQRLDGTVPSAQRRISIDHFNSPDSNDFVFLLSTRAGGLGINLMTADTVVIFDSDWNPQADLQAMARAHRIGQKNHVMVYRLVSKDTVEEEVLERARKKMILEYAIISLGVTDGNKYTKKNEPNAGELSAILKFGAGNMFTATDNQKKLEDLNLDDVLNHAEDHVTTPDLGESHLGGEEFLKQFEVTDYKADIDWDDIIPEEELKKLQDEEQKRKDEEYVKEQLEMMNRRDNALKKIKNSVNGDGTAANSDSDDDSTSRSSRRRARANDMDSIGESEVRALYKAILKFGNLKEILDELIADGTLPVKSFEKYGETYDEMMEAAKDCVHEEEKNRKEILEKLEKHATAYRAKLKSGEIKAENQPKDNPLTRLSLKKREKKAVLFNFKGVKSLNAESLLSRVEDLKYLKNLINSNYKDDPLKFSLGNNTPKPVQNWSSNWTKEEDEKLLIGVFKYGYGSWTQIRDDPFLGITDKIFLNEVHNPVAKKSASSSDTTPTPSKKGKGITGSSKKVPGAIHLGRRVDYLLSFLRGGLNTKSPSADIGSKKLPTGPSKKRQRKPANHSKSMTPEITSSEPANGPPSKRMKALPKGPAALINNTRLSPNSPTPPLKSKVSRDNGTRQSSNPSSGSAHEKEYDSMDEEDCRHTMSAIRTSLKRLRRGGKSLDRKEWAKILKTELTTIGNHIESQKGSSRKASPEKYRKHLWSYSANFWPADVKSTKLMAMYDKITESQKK
# Chain of Sialic acid-binding Ig-like lectin 9 (Homo sapiens) (Q9Y336 whole entry): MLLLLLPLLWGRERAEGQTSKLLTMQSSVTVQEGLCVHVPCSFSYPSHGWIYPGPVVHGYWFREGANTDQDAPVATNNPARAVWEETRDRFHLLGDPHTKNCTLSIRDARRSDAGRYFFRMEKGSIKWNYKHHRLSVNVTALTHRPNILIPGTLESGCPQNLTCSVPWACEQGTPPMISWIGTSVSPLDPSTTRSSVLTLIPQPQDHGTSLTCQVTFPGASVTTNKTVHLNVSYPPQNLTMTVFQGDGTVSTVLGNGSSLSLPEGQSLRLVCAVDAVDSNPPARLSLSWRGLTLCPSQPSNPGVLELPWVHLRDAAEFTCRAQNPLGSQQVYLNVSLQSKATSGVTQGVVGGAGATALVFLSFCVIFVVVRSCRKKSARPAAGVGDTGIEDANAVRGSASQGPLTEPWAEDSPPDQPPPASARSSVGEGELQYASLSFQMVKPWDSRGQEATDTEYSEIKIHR
# Chain of Protein translocase subunit SecA (Escherichia coli (strain K12)) (P10408 whole entry): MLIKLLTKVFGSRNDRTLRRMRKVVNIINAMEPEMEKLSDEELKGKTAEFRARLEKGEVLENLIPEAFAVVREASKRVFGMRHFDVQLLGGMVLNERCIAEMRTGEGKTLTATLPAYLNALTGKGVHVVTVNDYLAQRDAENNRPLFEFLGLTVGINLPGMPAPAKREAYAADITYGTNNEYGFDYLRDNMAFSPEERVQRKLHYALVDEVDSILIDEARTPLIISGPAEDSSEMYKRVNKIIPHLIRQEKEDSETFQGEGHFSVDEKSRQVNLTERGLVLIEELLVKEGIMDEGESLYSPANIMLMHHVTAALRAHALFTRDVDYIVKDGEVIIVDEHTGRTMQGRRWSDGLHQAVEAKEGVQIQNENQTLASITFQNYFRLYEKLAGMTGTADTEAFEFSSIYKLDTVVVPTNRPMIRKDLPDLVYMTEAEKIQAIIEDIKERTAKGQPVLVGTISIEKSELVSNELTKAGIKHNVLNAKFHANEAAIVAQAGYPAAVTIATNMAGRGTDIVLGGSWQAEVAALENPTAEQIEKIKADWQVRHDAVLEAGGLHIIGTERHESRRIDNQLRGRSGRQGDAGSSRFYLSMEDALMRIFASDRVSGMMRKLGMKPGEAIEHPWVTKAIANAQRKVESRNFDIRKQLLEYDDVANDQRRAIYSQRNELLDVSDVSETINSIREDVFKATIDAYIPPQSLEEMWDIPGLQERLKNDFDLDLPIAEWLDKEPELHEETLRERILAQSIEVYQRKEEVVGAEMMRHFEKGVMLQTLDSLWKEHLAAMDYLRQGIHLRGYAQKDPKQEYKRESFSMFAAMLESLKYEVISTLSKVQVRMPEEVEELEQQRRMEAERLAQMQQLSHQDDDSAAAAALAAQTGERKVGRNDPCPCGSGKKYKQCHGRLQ
SMILES,Percent Effect [1],Percent Effect [2],Percent Effect [3],Percent Effect [4],Percent Effect (Trypanosoma cruzi),Percent Effect [5],Percent Effect [6],Percent Effect (Homo sapiens),Percent Effect [7],Percent Effect [8],Percent Effect [9]
CCC(=O)NCC(=O)NCc1cc(Br)ccc1OC(F)F,-3.84%,18.7%,-6.58%,53.5%,3.41%,18.8%,7.15%,-3.97%,7.1%,18.5%,-8.96%
Cc1cccc(NC2CCN(C(=O)Nc3cccc4[nH]ccc34)CC2)n1,-6.98%,17.7%,-19.6%,10.2%,6.7%,-7.22%,3.85%,-7.19%,4.43%,16.5%,-8.65%
CCn1nc(CC(C)C)cc1C(=O)N1C[C@H](O)[C@@H](N2CCCCC2)C1,-3.95%,16%,-4.12%,15.8%,6.33%,4.69%,12.6%,-6.25%,2.73%,13.6%,-6.08%
Cc1occc1C(=O)N1CCc2ncnc(-c3cnn(C)c3)c2CC1,-2.67%,-5.41%,-4.37%,0.728%,6.75%,-1.24%,4.21%,4.88%,1.07%,3.7%,-4.52%
O=C(Cn1nc2c(cc1=O)CSCC2)NC(Cc1ccccc1)C(=O)O (stereo unspecified),-6.43%,20%,-8.36%,1.5%,7.47%,89.3%,15%,7.8%,-2.12%,15.4%,-19%
COc1ccc(-c2noc(C(=O)NCCN3CCCCC3)n2)cc1OC,-7.28%,14.7%,-14.8%,5.74%,8.25%,-18.8%,1.85%,6.7%,3.17%,-5.13%,-13.9%
Cc1nc(C)n(C2CCCN(C(=O)c3cnc[nH]3)C2)n1 (stereo unspecified),-4.48%,-2.7%,-9.26%,8.79%,-4.43%,2%,-2.7%,0.378%,-5.42%,1.24%,6.8%
Cc1ccc(CN2CC(C(=O)Nc3ccccc3)C3(CCOCC3)C2)s1 (stereo unspecified),-2.15%,8%,-1.41%,0.774%,-0.579%,-44.3%,11.4%,-5.53%,3.12%,25%,-6.22%
CC(=O)Nc1cccc(C(=O)Nc2cnc3n2CCCC3)c1,-3.85%,4.17%,-0.344%,0.164%,-1.46%,3.53%,6.14%,17.5%,4.21%,5.13%,-3.23%
CCOc1ccccc1C(=O)NS(=O)(=O)c1ccc2c(c1)OCCCO2,-5.62%,5.26%,-3.19%,0.997%,3.08%,-3.24%,8.04%,7.05%,-29.1%,-21%,-8.5%
CC(C)NC(=O)N1CCN(S(=O)(=O)C2CC2)CC2(CC(=O)N(C)C2)C1 (stereo unspecified),-4.24%,10.4%,5.32%,-0.477%,5.23%,-5.81%,-2.79%,12.6%,1.06%,6.41%,-4.42%
COc1ccc(CNCc2ccnc(N3CCOCC3)c2)c(OC)c1,-4.43%,8.11%,-10.3%,1.04%,-3.49%,3.21%,7.75%,28.2%,3.45%,6.17%,-4.72%
Cc1noc([C@H]2C[C@@H]3CCN(C(=O)N(C)C)C[C@H]3O2)n1,-0.638%,-2.7%,6.92%,9.3%,-2.25%,0.319%,15.5%,-7.89%,-1.08%,2.56%,0.431%
CCc1cc(NCCc2ccc(O)cc2)n2nccc2n1,-0.557%,5.48%,93.2%,6.39%,2.35%,25%,9.58%,46.2%,3.23%,15%,-4.87%
Cc1cccc(-c2nc(CN3CCc4c(ncn4C)C3)no2)c1,-6.97%,2.6%,-1.39%,-3.74%,-7.12%,0.356%,2.7%,21.7%,-0.971%,-2.44%,-2.23%
C1CC1c1nsc(N2CCN(C3CC3)CC2)n1,-5.35%,13.7%,2.89%,8.66%,5.49%,13.2%,13.3%,12.3%,6.45%,15%,-6.12%
